Reference: the supplement of paper PMC8728848
About 410 targets per protein were measured; listed, in parts, are those with the strongest signals and a random draw of the rest.

What was measured:
Test in all cases: glycan array binding signal (z-score within array); higher = stronger binding
Settings in all cases: glycan notation: IUPAC condensed, linker removed
Gal(a1-3)Gal = molecular target: Gal(a1-3)Gal
Summary of the method: (§1)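 Glycan array data were curated from 3228 arrays in the Consortium for Functional Glycomics database and kept only where the protein sequence was available. Glycan names were converted to IUPAC-condensed notation, and columns mapping to the same glycan were averaged. The binding signal is a within-array Z-score, averaged across arrays of the same protein sequence at different concentrations or buffers and across linkers. Negative Z-scores can be read as non-binding.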

[1] = molecular target: Gal(a1-3)Gal(b1-4)[Fuc(a1-3)]GlcNAc(b1-2)Man(a1-3)[Gal(a1-3)Gal(b1-4)[Fuc(a1-3)]GlcNAc(b1-2)Man(a1-6)]Man(b1-4)GlcNAc(b1-4)GlcNAc
Summary of the method: as §1

Gal(a1-3)GalNAc = molecular target: Gal(a1-3)GalNAc
Summary of the method: as §1

[2] = molecular target: Gal(b1-3)GalNAc(b1-3)Gal(a1-4)Gal(b1-4)Glc
Summary of the method: as §1

[3] = molecular target: Gal(b1-3)GlcNAc(b1-2)Man(a1-3)[Gal(b1-3)GlcNAc(b1-2)Man(a1-6)]Man(b1-4)GlcNAc(b1-4)GlcNAc
Summary of the method: as §1

[4] = molecular target: Gal(b1-3)GlcNAc(b1-3)Gal(b1-3)GlcNAc
Summary of the method: as §1

[5] = molecular target: Gal(b1-3)GlcNAc(b1-3)Gal(b1-4)[Fuc(a1-3)]GlcNAc(b1-6)[Gal(b1-3)GlcNAc(b1-3)]Gal(b1-4)Glc
Summary of the method: as §1

[6] = molecular target: Gal(b1-3)[Fuc(a1-4)]GlcNAc(b1-2)Man(a1-3)[Gal(b1-3)[Fuc(a1-4)]GlcNAc(b1-2)Man(a1-6)]Man(b1-4)GlcNAc(b1-4)GlcNAc
Summary of the method: as §1

[7] = molecular target: Gal(b1-3)[Fuc(a1-4)]GlcNAc(b1-3)Gal(b1-3)[Fuc(a1-4)]GlcNAc
Summary of the method: as §1

[8] = molecular target: Gal(b1-3)[Neu5Ac(b2-6)]GalNAc
Summary of the method: as §1

[9] = molecular target: Gal(b1-4)GlcNAc(b1-2)Man(a1-3)Man(b1-4)GlcNAc(b1-4)GlcNAc
Summary of the method: as §1

[10] = molecular target: Gal(b1-4)GlcNAc(b1-2)Man(a1-3)[Man(a1-6)]Man(b1-4)GlcNAc(b1-4)GlcNAc
Summary of the method: as §1

Gal4S(b1-4)GlcNAc = molecular target: Gal4S(b1-4)GlcNAc
Summary of the method: as §1

Glc(a1-4)Glc = molecular target: Glc(a1-4)Glc
Summary of the method: as §1

GlcA(b1-3)GlcNAc = molecular target: GlcA(b1-3)GlcNAc
Summary of the method: as §1

GlcA(b1-6)Gal = molecular target: GlcA(b1-6)Gal
Summary of the method: as §1

[11] = molecular target: GlcNAc(a1-3)Gal(b1-4)GlcNAc
Summary of the method: as §1

[12] = molecular target: GlcNAc(a1-4)Gal(b1-4)GlcNAc(b1-3)Gal(b1-4)Glc
Summary of the method: as §1

[13] = molecular target: GlcNAc(a1-6)Gal(b1-4)GlcNAc
Summary of the method: as §1

[14] = molecular target: GlcNAc(b1-2)Gal(b1-3)GalNAc
Summary of the method: as §1

[15] = molecular target: GlcNAc(b1-4)GlcNAc(b1-4)GlcNAc
Summary of the method: as §1

Kdn(a2-6)Gal(b1-4)GlcNAc = molecular target: Kdn(a2-6)Gal(b1-4)GlcNAc
Summary of the method: as §1

[16] = molecular target: Man(a1-3)[Man(a1-6)]Man(b1-4)GlcNAc(b1-4)GlcNAc
Summary of the method: as §1

[17] = molecular target: Neu5Ac(a2-3)Gal(b1-4)GlcNAc(b1-2)Man(a1-3)[Neu5Ac(a2-6)Gal(b1-4)GlcNAc(b1-2)Man(a1-6)]Man(b1-4)GlcNAc(b1-4)GlcNAc
Summary of the method: as §1

[18] = molecular target: Neu5Ac(a2-3)Gal(b1-4)[Fuc(a1-3)]GlcNAc(b1-3)Gal(b1-4)[Fuc(a1-3)]GlcNAc(b1-3)Gal(b1-4)[Fuc(a1-3)]GlcNAc
Summary of the method: as §1

[19] = molecular target: Neu5Ac(a2-6)Gal(b1-4)GlcNAc(b1-3)GalNAc
Summary of the method: as §1

[20] = molecular target: Neu5Ac(a2-6)GlcNAc(b1-4)GlcNAc(b1-4)GlcNAc
Summary of the method: as §1

[21] = molecular target: Neu5Ac9Ac(a2-6)Gal(b1-4)GlcNAc
Summary of the method: as §1

Neu5Gc(a2-3)Gal(b1-4)Glc = molecular target: Neu5Gc(a2-3)Gal(b1-4)Glc
Summary of the method: as §1

B1: Lmo1413 (Listeria monocytogenes), Q8Y783 (protein)
chain: MKHAKKSLFTFIIFMTILSITFNPFSAKAAPLMLNLPAPQVDQLYIGDDYITGKLQQEVPMHYPGNAAYVLFNNKQYNITDYTVENDVNFRLKLPKTLEAGDTLNYFTITGNVLDPVAYPGQESYKLAGPFSPIEKANIQVNYVDETNQTLATSDTLSGKLGETYTTSPKAIDGYQVKETPTNATGTYTTNTETIQINYVYEKTAVEGANVSVEYINEATNESIAPTETLSGKIGTTFQAEVKEIDGYELSQVPSNQSGTYTDQTQSVIFKYKKITTPDEVAKDVTVTYKDTKGNQLADPVILKGDIGSTFETEAKSFKGYKLTKTPSNHSSVFTSDSQEVEYVYSKDDAVITPPVTPVNPDKPIINPVKPVNPATSTVPNKNISKKNTTKTVNQTGKTSTALQLPKTGDSENNLPLIIGVSLLISGVYIFTTRRKRVK
Question: How did the “glycan array binding signal (z-score)” value (Gal(a1-3)Gal) turn out when B1 was run?
Answer: The value was -0.219.

Question: What about the “glycan array binding signal (z-score)” value [1] of the same binder?
Answer: Its value is 0.065.

Question: What about the “glycan array binding signal (z-score)” value (Gal(a1-3)GalNAc) of the same binder?
Answer: The value was -0.056.

Question: And the “glycan array binding signal (z-score)” value [2]?
Answer: The value was -0.2.

Question: And the “glycan array binding signal (z-score)” value [3]?
Answer: Its value is -0.218.

Question: What about the “glycan array binding signal (z-score)” value [4] of the same binder?
Answer: The value was -0.215.

Question: And the “glycan array binding signal (z-score)” value [5]?
Answer: Its value is -0.158.

Question: What about the “glycan array binding signal (z-score)” value [6] of the same binder?
Answer: Its value is 1.29.

Question: What about the “glycan array binding signal (z-score)” value [7] of the same binder?
Answer: Its value is -0.139.

Question: And the “glycan array binding signal (z-score)” value [8]?
Answer: Its value is 2.02.

Question: What about the “glycan array binding signal (z-score)” value [9] of the same binder?
Answer: The value was -0.199.

Question: And the “glycan array binding signal (z-score)” value [10]?
Answer: The value was -0.229.

Question: What about the “glycan array binding signal (z-score)” value (Gal4S(b1-4)GlcNAc) of the same binder?
Answer: The value was -0.075.

Question: And the “glycan array binding signal (z-score)” value (Glc(a1-4)Glc)?
Answer: Its value is 2.23.

Question: And the “glycan array binding signal (z-score)” value (GlcA(b1-3)GlcNAc)?
Answer: The value was 1.78.

Question: What about the “glycan array binding signal (z-score)” value (GlcA(b1-6)Gal) of the same binder?
Answer: Its value is 0.693.

Question: What about the “glycan array binding signal (z-score)” value [11] of the same binder?
Answer: The value was 1.66.

Question: What about the “glycan array binding signal (z-score)” value [12] of the same binder?
Answer: Its value is -0.095.

Question: What about the “glycan array binding signal (z-score)” value [13] of the same binder?
Answer: The value was 1.42.

Question: And the “glycan array binding signal (z-score)” value [14]?
Answer: The value was 2.98.

Question: What about the “glycan array binding signal (z-score)” value [15] of the same binder?
Answer: The value was 0.095.

Question: What about the “glycan array binding signal (z-score)” value (Kdn(a2-6)Gal(b1-4)GlcNAc) of the same binder?
Answer: The value was -0.144.

Question: And the “glycan array binding signal (z-score)” value [16]?
Answer: Its value is -0.231.

Question: And the “glycan array binding signal (z-score)” value [17]?
Answer: The value was -0.29.

Question: What about the “glycan array binding signal (z-score)” value [18] of the same binder?
Answer: Its value is 0.379.

Question: And the “glycan array binding signal (z-score)” value [19]?
Answer: Its value is -0.219.

Question: And the “glycan array binding signal (z-score)” value [20]?
Answer: Its value is -0.222.

Question: What about the “glycan array binding signal (z-score)” value [21] of the same binder?
Answer: Its value is -0.263.

Question: What about the “glycan array binding signal (z-score)” value (Neu5Gc(a2-3)Gal(b1-4)Glc) of the same binder?
Answer: The value was -0.252.
